# From PubChem BioAssay
# AMA1 RON2 block – disrupts binding of P. falciparum AMA1 to RON2. AID 720542. 360,000 tested, 0.2% active. AlphaScreen AMA1-biotinylated RON2 peptide binding. Potency, µM (highest dose often 58.2 µM), without a hit: at the highest dose activity change, negative = inhibition, most hits filed as inhibitors;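 further: potency means the concentration at half of the fitted maximal effect; 0% = vehicle wells and -100% = peptide control; nearly all actives have a fitted effect of over 45% in size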
#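 AMA1 (3D7) with his tag at 25 nM final met compounds first, then biotinylated RON2 peptide at 25 nM; detection used donor plus acceptor beads, 10 µg/mL apiece, read by AlphaScreen after 30 min at room temperature.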
# AmpC inh detg – inhibitors of E. coli AmpC beta-lactamase with detergent; AmpC hydrolysis of nitrocefin, absorbance 480 nm, 0.01% Triton; Potency, µM (highest dose often 114 µM), inactives show top-dose activity change, negative = inhibition, usual class: inhibitors; P00811; 370,000 tested, 0.041% active;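 further: potency means the concentration at half of the fitted maximal effect; 0% = no-compound wells and -100% = no-enzyme wells; nearly all actives have a fitted effect of over 25% in size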
# Target sequence (P00811 whole entry, looked up): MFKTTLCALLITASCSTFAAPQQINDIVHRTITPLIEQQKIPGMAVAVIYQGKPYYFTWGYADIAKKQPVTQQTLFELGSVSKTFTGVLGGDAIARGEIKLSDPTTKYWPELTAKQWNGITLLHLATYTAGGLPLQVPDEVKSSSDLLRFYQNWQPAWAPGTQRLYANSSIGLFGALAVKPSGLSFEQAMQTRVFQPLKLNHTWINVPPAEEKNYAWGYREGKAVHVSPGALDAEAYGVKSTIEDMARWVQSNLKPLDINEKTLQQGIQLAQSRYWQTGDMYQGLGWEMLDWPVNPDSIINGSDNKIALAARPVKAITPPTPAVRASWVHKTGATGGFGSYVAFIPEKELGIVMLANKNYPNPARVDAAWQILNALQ
#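 AmpC (5.3 nM in the dispensed reagent) in 20 mM phosphate pH 7.0 with 0.01% (detergent screen) or 0.0001% Triton X-100 was preincubated with compounds for 15 min at room temperature. Nitrocefin was then added from an 800 uM solution, and hydrolysis was followed at 480 nm.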
# CHX counter – counter-screen hit for Shiga toxin inhibitors, cycloheximide. 300,000 tested, 12% active. max response, %. cell reporter, cycloheximide protein synthesis inhibition counterscreen; in the data active means max response mostly above about 13%, no sharp cut-off; inactive means mostly below about 14%; further: read at 38.3 µM for the half of the compounds with a filed dose; 0% is about no effect
# AmpC no deterg – blocks E. coli AmpC beta-lactamase in detergent-free assay; AmpC nitrocefin hydrolysis, absorbance 480 nm, 0.0001% Triton; Potency, µM (highest dose often 57.1 µM), without a hit: at the top dose activity change, negative = inhibition, hits mostly inhibitors; 330,000 tested, 0.52% active; AID 485341;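 further: potency means the concentration at half of the fitted maximal effect; plate controls were no compound for no effect and no enzyme for full effect; nearly all actives have a fitted effect of over 20% in size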
#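 AmpC (5.3 nM in the dispensed reagent) in 20 mM phosphate pH 7.0 with 0.01% (detergent screen) or 0.0001% Triton X-100 was preincubated with compounds for 15 min at room temperature. Nitrocefin was then added from an 800 uM solution, and hydrolysis was followed at 480 nm.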
# Shiga inhibitor – blocks Shiga toxin action in Vero cells | AID 2315 | Vero cells, Shiga toxin protein synthesis inhibition reporter | inhibition, % at 38.7 µM | 290,000 tested, 9.2% active; in the data active means inhibition mostly above about 28%, no sharp cut-off; inactive means mostly below about 43%; further: 0% is about no effect
# SARS PLpro yeast – inhibitors of SARS-CoV papain-like protease in yeast; AID 485353; 330,000 tested, 0.19% active; S. cerevisiae expressing SARS-CoV PLpro, growth rescue; Potency, µM (highest dose often 32.9 µM), without a hit: at the top dose activity, positive = growth rescue, actives largely listed as activators; calls by dose curve; further: potency means the concentration at half of the fitted maximal effect; 0% is about no effect; nearly all actives have a fitted effect of over 55% in size
# Active calls of the source: *; ? = inconclusive; nt = no result given; + = active, no number; [ ] = remark or other dose. The sample as a whole holds a higher share of hits than the screen did. Unless noted, the call rests on the fitted dose curve; in most records, active means well fitted curve in the direction sought with a large enough effect; inconclusive means small, poorly fitted or top-dose-only effect, or another doubt; inactive means no such curve, though single readings can be large; an effect the other way counts as inactive or inconclusive.
SMILES,AMA1 RON2 block,AmpC inh detg,CHX counter,AmpC no deterg,Shiga inhibitor,SARS PLpro yeast
CCN(CC)S(=O)(=O)c1ccc(N2CCN(C)CC2)c(NC(=O)Nc2ccc(C)cc2)c1,-9%,-5%,17*,161%,2,2%
Cc1ccc(NC(=O)CCCC2CCCCC2)c(O)c1,-6%,0%,34*,-38%,109*,-1%
Cc1ccc(Cl)cc1NC(=O)CNCC(c1ccccc1)N(C)C (stereo not given),53%,5%,-3,29%,-8,-3%
CNC(=S)N1N=C2c3ccccc3CCC2C1c1ccccc1Cl (stereo not given),0%,-1%,6,-9%,0,-1%
Nc1nnc(CSc2ccc(Cl)cc2)s1,5%,-6%,50*,-7%,42,10%
C/C=C\C=C/C(=O)Nc1cccc(C2=NOC3(C2)C[C@@H](C(N)=O)N(C(=O)c2ccc(Cl)cc2)C3)c1 (stereo not given in full),1%,-3%,3,74%,6,0%
Cc1cc(C)n2nc(S(=O)(=O)NC3CCCCC3)nc2n1,-4%,-10%,-2,2.5µM*,14,7%
COc1ccc(CNC(=O)CCCN2C(=O)CSc3c2c(C)nn3-c2ccccc2)cc1,nt,9%,nt,nt,nt,nt
Cc1ccc(C2=NNC3(CCOC(C)(C)C3)S2)cc1 (stereo not given),-9%,1%,37*,-8%,54*,-2%
CCOC(=O)c1[nH]c2ccc(F)cc2c1NC(=O)C1=COCCO1,4%,-2%,9,-20%,-24,14%
CCOc1cc(/C=N/Nc2nc(=O)[nH]nc2C)ccc1O,65%,-17%,43*,-26%,71*,0%
COc1ccc(Cn2c(-c3ccc(OC)cc3)nc3ccccc32)cc1,3%,-10%,7,9%,12,-32%
Cc1ccc(C(C)C)c(OCC(=O)Nn2c(=O)[nH]c3ccccc3c2=O)c1,3%,2%,-2,-28%,-4,11%
O=C(N/N=C/c1ccc(F)cc1)c1ccncc1,-3%,-13%,0,-7%,nt,-7%
COc1ccc(Cn2c(SCC#N)nc3ccc(N4CCOCC4)cc3c2=O)cc1,38%,?,58*,53%,124*,1%
COc1ccccc1-c1nc(-c2ccc(Br)cc2)no1,-3%,-15%,30*,-40%,25,3%
COCCNC(=O)Cn1cnc2c1c(=O)n(C)c(=O)n2C,11%,1%,-1,-2%,-8,1%
COc1ccc(-n2sc3c(c2=S)-c2cc(OC)ccc2NC3(C)C)cc1,22µM*,-2%,1,-31%,-6,-1%
O=C(COC(=O)c1cccc(-n2cnnn2)c1)c1ccccc1,1%,-3%,20*,-26%,31*,-6%
COC(=O)c1onc(C(=O)c2ccccc2)c1C(=O)OC,-9%,3%,-1,-11%,-12,-5%
N#Cc1ccsc1NC(=O)COC(=O)c1ccc2ccccc2c1,-7%,-2%,54*,-37%,+,-6%
Cc1ccc(NC(=O)CSc2ccc(S(=O)(=O)N3CCCC3)cn2)cc1F,5%,-6%,nt,-25%,nt,1%
COc1cccc(Nc2nc(-c3cccs3)nc3ccccc23)c1,-10%,?,3,-29%,10,-75%
CCCCNC(=S)NNC(=O)c1c(C)nc2ccccn12,55%,-2%,6,-17%,-6,3%
CCOC(=O)c1sc2nc(SCC#N)n(CC3CCCO3)c(=O)c2c1C (stereo not given),-1%,-9%,-4,-19%,-3,1%
SMILES,AMA1 RON2 block,AmpC inh detg,CHX counter,AmpC no deterg,Shiga inhibitor,SARS PLpro yeast
CCOC(=O)C(C)N1N=C(/C=C/c2ccc(C)cc2)CCC1=O (stereo not given),3%,2%,10,96%,10,-1%
O=C(Cn1nnc(-c2ccc(N3CCOCC3)cc2)n1)OC1CCCCC1,0%,0%,2,-7%,15,-4%
O=C(/C=C/c1ccc2c(c1)OCO2)N1CCOCC1,14%,?,26*,-12%,67*,0%
Cc1ccccc1Nc1nnc(SCC(=O)NCc2ccco2)s1,-2%,-9%,1,-24%,-9,-8%
Cc1noc(C)c1COc1ccccc1C(=O)NC1CCC(C)CC1 (stereo not given),13%,11%,27*,54%,55*,-8%
CCCCOC(=O)Nc1cccc(Cl)c1C,10%,-5%,22*,-9%,87*,0%
O=C(O)CCCC(=O)Nc1ccc(-n2ccc(C(F)(F)F)n2)cc1,-6%,3%,-2,-12%,-10,-2%
CC(C)c1nnc(NC(=O)c2nc(SCc3ccc(F)cc3)ncc2Cl)s1,nt,10%,nt,nt,nt,nt
Fc1cccc2sc(Nc3nc4cc5c(cc4s3)OCO5)nc12,32%[11.6 µM],0%,70*,-14%,116*,-41%
COc1ccccc1CNC(=O)C1CC(c2ccccc2[N+](=O)[O-])=NO1 (stereo not given),8%,-7%,41*,-14%,96*,-6%
O=S(=O)(c1cccs1)N1CN(Cc2ccco2)c2nc3ccccc3nc21,-15%,8%,31*,-38%,40*,0%
CC(=O)Nc1ccc(C(=O)OCC(=O)NC(=O)NC2CCCCC2)cc1,-12%,-19%,1,-3%,-13,-1%
CC(C)Oc1ccccc1/C=N/NC(=O)c1ccccc1Cl,72%,?,12*,-10%,15,4%
COc1ccc(/C=C/C(=O)Nc2ccccc2C(=O)N2CCCC2)cc1,18%,-8%,24,-11%,53*,-5%
CSc1ccccc1OCc1cc(C(=O)NC(C)Cn2cncn2)no1 (stereo not given),9%,-6%,13*,25%,18,-3%
COCCNC(=O)c1ccccc1-c1nc(-c2ccccc2OC)no1,-11%,-8%,15*,-7%,35,-2%
Cn1c(=O)c2c(ncn2C)n(C)c1=O,0%,-1%,-2,-13%,20,-2%
Cc1cccc(-c2nsc(SCC(=O)NCc3ccco3)n2)c1,-5%,-7%,23*,-11%,9,-5%
CCCCOC(=O)Nc1cccc(C(C)=O)c1,-4%,?,23*,-15%,72*,-11%
CN1C(=O)C2(Oc3ccccc3C3CC(c4ccccc4)=NN32)c2ccccc21 (stereo not given),0%,-12%,28*,-33%,78*,-23%
Cc1noc(C)c1NC(=O)Nc1ccc2c(c1)C(=O)N([C@H](C)CO)C[C@H](C)[C@@H](CN(C)C(=O)NC1CCCCC1)O2,0%,nt,nt,29%,nt,1%
O=C(COc1ccccc1)NCc1cccs1,-5%,-6%,7,-6%,28,-14%
CCOC(=O)NC(=S)Nc1ccc(C(C)(C)C)cc1Br,39%,2%,22*,-29%,25,-5%
O=C(CCCn1c(=S)[nH]c2ccsc2c1=O)Nc1ccc(F)cc1,137%,nt,nt,nt,nt,nt
O=C(O)CCC(=O)Nc1ccc(/C=C/C(=O)C2CC2)cc1,12%,1%,29*,120%,43,1%
CCNc1ccc(C(=O)OCC(=O)NCc2ccccc2Cl)cc1[N+](=O)[O-],13%,3%,-6,-18%,-3,-2%
